According to PubChem BioAssay AID686934 (National Center for Advancing Translational Sciences (NCATS), 2013):
Inconclusive results are not listed. Unmarked numbers belong to inactive results. Calls come from the whole dose curve; as a rule, active = well fitted curve in the direction sought with a large enough effect; inconclusive = small, poorly fitted or top-dose-only effect, or another doubt; inactive = no such curve, though single readings can be large or run the other way.

Experiment: qHTS screen for small molecules that inhibit ELG1-dependent DNA repair: SAR in Cell-Based Luciferin Counter Assay
Conditions: cell-based luciferase counter-screen, luminescence; series mostly up to 45.7 µM; activity change, negative = inhibition: at the top concentration
Excerpt: Cancer cells divide rapidly compared to normal cells in the body. During cell division, cancer cells need to duplicate their genome by DNA replication. The failure of genome duplication leads to cancer cells' death. Therefore, inhibitors of DNA replication could specifically kill cancer cells. Based on this concept, many chemotherapeutic agents were developed and have been used to treat cancer patients. However, there are a limited number of agents available in the clinical setting, and some of those that do exist have low efficacy and severe side effects. Therefore, if we can find the compounds that effectively block DNA replication either by directly damaging DNA or by inhibiting other cellular mechanisms, the options for cancer treatment will be broadened. With this in mind, we developed a quantitative high-throughput ELG1-luciferase reporter gene assay. Small molecules that specifically block ELG1 function in response to DNA damage can be identified by monitoring the suppression of luciferase activity. Since ELG1 defines a pathway for repairing DNA damage, agents blocking ELG1 function can be used to sensitize cancer cells to chemotherapeutic agents whose mechanism of action involves the induction of DNA damage. This assays is a counterscreen, that is more specifically, a cell-based luciferase assay following treatment with putative ELG1 antagonists to eliminate luciferase enhancers/inhibitors NIH Molecular Libraries Probe Production Network [MLPCN] NIH Chemical Genomics Center [NCGC] MLPCN Grant: R03 MH092164 Assay Provider: Kyungjae Myung, NHGRI, NIH
3 uL of substrate reagent will be pipetted into each well in 1536-well white, solid-bottom plates using a FRD dispenser, followed by addition of 23 nL of DMSO or compounds by pintool. After compound addition, 1 µL of luciferase will be added into the wells. The plates will be read in a ViewLux CCD-based plate reader.

| Structure (SMILES) | activity change, negative = inhibition [%] |
| --- | --- |
| O=C(CCl)c1ccc(O)c(O)c1 | -10.9 |
| CCCCCC1C(=O)O[C@H](C)[C@@H](NC(=O)c2cccc(NC=O)c2O)C(=O)OC(C)C1OC(=O)CC(C)C (stereo partly specified) | 4.59 |
| CCCC(=O)O[C@@H]1[C@@H](C)[C@@]2(O)[C@@H](C=C(CO)C[C@]3(O)C(=O)C(C)=C[C@@H]23)[C@@H]2C(C)(C)[C@]12OC(=O)CCC | 64.7 |
| CN[C@@H]1C[C@@]2(C)O[C@@H]([C@@H]1OC)n1c3ccccc3c3c4c(c5c6ccccc6n2c5c31)C(=O)NC4 | -73.1 |
| CC(=O)OCC1=C[C@H]2[C@@H]3C(C)(C)[C@]3(OC(=O)Cc3ccccc3)C[C@@H](C)[C@]2(O)[C@@H]2C=C(C)C(=O)[C@@]2(O)C1 | 51.3 |
| CCCSc1ccc2nc(NC(=O)OC)[nH]c2c1 | 64.3 |
